Source: PubChem (National Center for Advancing Translational Sciences (NCATS))
POLH inh = inhibitors of human DNA polymerase eta. Q9Y253. Potency, µM (doses to about 114 µM), actives largely listed as inhibitors. 1.2% of 390,000 active. recombinant Pol eta, fluorescent DNA replication assay
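Pol eta at 10 nM preincubated with compounds 15 min at room temperature; reaction started with fluorescent substrate (50 nM final) and read kinetically at 0 and 10 min.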
ALOX12 inh = blocks human arachidonate 12S-lipoxygenase. 1.1% of 580,000 active. Potency, µM (titrated, usually from 108 µM), usual class: inhibitors. purified 12hLO, xylenol orange hydroperoxide absorbance. P18054
Target sequence (P18054 whole entry, looked up): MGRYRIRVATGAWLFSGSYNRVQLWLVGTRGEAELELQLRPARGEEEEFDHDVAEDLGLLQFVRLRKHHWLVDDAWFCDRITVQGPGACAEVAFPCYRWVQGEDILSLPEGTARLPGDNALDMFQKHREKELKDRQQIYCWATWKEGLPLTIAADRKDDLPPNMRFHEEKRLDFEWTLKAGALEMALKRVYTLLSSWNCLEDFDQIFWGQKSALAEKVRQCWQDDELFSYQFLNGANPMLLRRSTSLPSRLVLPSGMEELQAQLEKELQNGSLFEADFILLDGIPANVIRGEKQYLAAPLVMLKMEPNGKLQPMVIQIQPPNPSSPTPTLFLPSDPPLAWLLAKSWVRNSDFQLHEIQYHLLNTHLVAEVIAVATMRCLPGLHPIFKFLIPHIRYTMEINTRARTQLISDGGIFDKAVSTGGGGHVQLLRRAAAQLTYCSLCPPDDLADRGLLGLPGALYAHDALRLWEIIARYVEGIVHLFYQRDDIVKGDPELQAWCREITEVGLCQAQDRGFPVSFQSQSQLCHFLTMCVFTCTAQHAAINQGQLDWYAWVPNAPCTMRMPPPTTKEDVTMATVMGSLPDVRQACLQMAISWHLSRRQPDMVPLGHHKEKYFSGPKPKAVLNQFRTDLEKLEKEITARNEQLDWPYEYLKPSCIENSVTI
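Purified human 12hLO at 150 nM in 25 mM Hepes, 0.01% Triton X-100, pH 7.0, preincubated 15 min at room temperature with compound. Reaction started with 40 uM arachidonic acid, 30 min at room temperature. Hydroperoxide measured by Fe-xylenol orange, 573/405 nm absorbance ratio.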
PI5P4K alpha inh = inhibitors of human PI5P4K alpha; PI5P4Kalpha enzyme, ADP-Glo luminescence, 60 min; hits give low values; max response, %; 1.2% of 330,000 active; AID 652105; active = max response of -50% or lower; inconclusive = between -30% and -50%; inactive = -30% or higher; note: value at the top dose of about 77 µM
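qHTS, 1536-well: enzyme/substrate mix, compound by pin tool, 5 microM ATP final; RT 60 min; ADP-Glo reagents 1 (45 min) then 2 (30 min); luminescence.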
Pol beta inh = blocks human DNA polymerase beta activity; Potency, µM (series often up to 114 µM), hits mostly inhibitors; Pol beta primer extension/strand displacement, fluorescence kinetic; 1.3% of 340,000 active; AID 485314
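Homogeneous kinetic assay of primer extension and strand displacement by 10 nM Pol beta, preincubated 15 min at room temperature with compound before 50 nM substrate (final) was added. Read at 0 and 10 min; four-parameter Hill fit.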
POLI inh = inhibitors of human DNA polymerase iota; Q9UNA4; Pol iota fluorescent replication assay, 10 min; Potency, µM (top dose mostly 115 µM), actives largely listed as inhibitors; 1% of 390,000 active
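Pol iota at 10 nM preincubated 15 min with compounds at room temperature; reaction started with fluorescent substrate, 50 nM final. Fluorescence read kinetically at 0 and 10 min; buffer-only wells as negative control.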
POLK inh = inhibitors of human DNA polymerase kappa. purified Pol kappa, fluorescent DNA synthesis assay, 10 min. 0.53% of 400,000 active. Q9UBT6. Potency, µM (titrated, usually from 107 µM), hits mostly inhibitors
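Kinetic fluorescence screen: compound preincubated 15 min RT with 10 nM enzyme; 50 nM substrate (final) initiates; reads at 0/10 min.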
Of the large screens only hits and unclear results are named; the others gave an inactive call. Only some compounds are listed: those with a hit (about 2.9% of all), similar ones and a draw of the others. Unless noted, calls come from the whole dose curve; as a rule, active = well fitted inhibition curve with a large enough effect; inconclusive = small, poorly fitted or top-dose-only effect, or another doubt; inactive = no such curve, though single readings can be large or run the other way.

Clc1ccc(CNC2CCCC2)c(Cl)c1	none (no result: PI5P4K alpha inh)
CCn1c(-c2sc(-c3ccccc3)nc2C)n[nH]c1=S	ALOX12 inh 44.7µM
Cc1ccc(NC(=O)c2ccc(NCCN)c([N+](=O)[O-])c2)cc1	ALOX12 inh inconclusive
Cc1cccc(N2CCN(C(=O)c3ccc4c(c3)NC(=O)C(CSCc3cccc(F)c3)N4)CC2C)c1 (configuration not stated)	ALOX12 inh 22µM, PI5P4K alpha inh inconclusive
CC(C)[C@H](NS(=O)(=O)c1cccc(Cl)c1)C(=O)OCC(=O)NC(=O)CN1CCCC1=O	POLH inh 22µM, POLI inh 50µM, POLK inh inconclusive (no result: ALOX12 inh, Pol beta inh)
O=C(c1ccc(CN2C(=O)NC3(CCS(=O)(=O)CC3)C2=O)cc1)N1CCCC1	none (no result: POLH inh, PI5P4K alpha inh, Pol beta inh, POLI inh, POLK inh)
COc1ccc(C(NC(=O)/C=C/c2ccco2)c2ccc(OC)cc2)cc1	POLH inh inconclusive, ALOX12 inh 44.7µM, Pol beta inh 15.8µM, POLI inh inconclusive
CC(C)Oc1ccc(C(=O)Nc2ccc(Oc3ccc(Cl)cc3)cc2)cc1	none (no result: POLH inh, PI5P4K alpha inh, Pol beta inh, POLI inh, POLK inh)
Fc1ccc(NC(=S)NCCC(c2ccccc2)c2ccccc2)cc1Cl	ALOX12 inh 25.1µM (no result: POLH inh, PI5P4K alpha inh, Pol beta inh, POLI inh, POLK inh)
CN(C)c1ccnc(-c2ccccc2C(F)(F)F)n1	ALOX12 inh 50µM (no result: POLH inh, PI5P4K alpha inh, Pol beta inh, POLI inh)
Cc1nn(C)c2ncc(NC(=O)CCc3ncc(-c4ccccc4F)o3)cc12	none (no result: POLH inh, PI5P4K alpha inh, Pol beta inh, POLI inh, POLK inh)
Cn1c(SCC(=O)Nc2ccc(Br)cc2)nc(O)cc1=O	ALOX12 inh inconclusive
CCc1nc2c(c(-c3ccc(Cl)cc3)n1)CN(Cc1ccc(OC(F)(F)F)cc1)CC2	none (no result: POLH inh, PI5P4K alpha inh, Pol beta inh, POLI inh, POLK inh)
Cc1cc(NC(=O)c2ccc(N3CCCC3)c([N+](=O)[O-])c2)no1	POLH inh inconclusive, Pol beta inh 20µM, POLI inh inconclusive
CCc1ccc(NC(=O)Nc2c(NC3CCCCC3)c3ccccc3oc2=O)cc1	none (no result: POLH inh, PI5P4K alpha inh, Pol beta inh, POLI inh, POLK inh)
COc1ccc(C(=O)NC(C(=O)OCC(=O)Nc2sccc2C(N)=O)C(C)C)cc1 (configuration not stated)	POLH inh 89.1µM, POLI inh inconclusive (no result: Pol beta inh)
C[S+](=O)([O-])c1ccc(-c2nc(C(=O)N3CCN(c4ncccn4)CC3)n3ccccc23)cc1	none (no result: POLH inh, PI5P4K alpha inh, Pol beta inh, POLI inh, POLK inh)
COc1ccc(-c2noc(Cn3c(=O)c4ccccc4n(CC(=O)NCc4ccccc4)c3=O)n2)cc1	none (no result: POLH inh, PI5P4K alpha inh, Pol beta inh, POLI inh, POLK inh)
Cc1ccc(OC2(C(=O)NC(C)c3cn4ncsc4n3)CCNCC2)cc1 (configuration not stated)	ALOX12 inh 14µM (no result: POLH inh, PI5P4K alpha inh, Pol beta inh, POLI inh, POLK inh)
Cc1cc(SCC(=O)c2ccc(O)c(O)c2)n2nc(C)c(-c3ccccc3)c2n1	ALOX12 inh 40µM
COC1=C/C(=C/c2c(N)n3cc(C)sc3nc2=O)C=CC1=O	ALOX12 inh inconclusive, PI5P4K alpha inh -81.0
O=c1c(-c2ccco2)nc2ccccc2n1C(c1ccccn1)c1nc2ccccc2[nH]1 (configuration not stated)	ALOX12 inh inconclusive (no result: POLH inh, Pol beta inh, POLI inh, POLK inh)
CC1(c2nnc(Cc3ccccc3)o2)CC(c2ccccc2[N+](=O)[O-])=NO1 (configuration not stated)	PI5P4K alpha inh -51 (no result: ALOX12 inh, Pol beta inh)
CC1=CC(C)(C)NC(=S)N1c1cccc2cc(S(=O)(=O)O)ccc12	POLH inh 13µM, ALOX12 inh inconclusive, Pol beta inh 50µM, POLI inh inconclusive
S=c1[nH]nc(-c2ccccc2)n1CC1CCCO1 (configuration not stated)	ALOX12 inh inconclusive
COc1ccc2cnn(CC(=O)Nc3cc(F)cc(F)c3)c(=O)c2c1OC	none (no result: POLH inh, PI5P4K alpha inh, Pol beta inh, POLI inh, POLK inh)
Cc1cc(C)cc(NC(=O)CCCn2c(=O)c3cccn3c3ccccc32)c1	none (no result: PI5P4K alpha inh)
COc1ccccc1C(=O)NNC(=S)NC(=O)c1cc(OC)c(OC)c(OC)c1	ALOX12 inh 40µM
COc1cc(C(=O)NC(=S)NNC(=O)[C@H]2C[C@@H]2c2ccccc2)cc(OC)c1OC	ALOX12 inh 32µM
O=c1c(-c2cccs2)nc2ccccc2n1C(c1ccccn1)c1nc2ccccc2[nH]1 (configuration not stated)	ALOX12 inh 40µM (no result: POLH inh, Pol beta inh, POLI inh, POLK inh)
CCC(C)NC(=O)Cn1c(=O)c2c(C)cc(C)nc2n(-c2ccccc2OC)c1=O (configuration not stated)	none (no result: POLH inh, PI5P4K alpha inh, Pol beta inh, POLI inh, POLK inh)
CCOC(=O)C1=C(C)N(CCCCCC(=O)O)C(=O)NC1c1ccc(Cl)cc1 (configuration not stated)	none
